Here are results for 60 sequences from the OligoGym collection.

Some targets named below: PLCB3; PLAA; PLA2R1; PLB1; PML; POLR3B; PPIP5K1; PPIF; PPM1D; PPIA; PPIL1.
Common to all, as to test: pooled miR-30 sensor sort-seq; sequence = guide strand
What all share (settings): shRNA
Further: reference of the scale not given here.

AAGAACACTGTGTTCACCGGGT gave a sensor-assay potency score (higher = more potent) with PLCB3 of 0.656.
As to TATACTTCAAGACACTCGCCAG, the sensor-assay potency score (higher = more potent) with PLAA is -0.398.
Regarding TTTGATGAACTTACTCCCGCGC, the sensor-assay potency score (higher = more potent) with PLCB3 stood at 0.0652.
Same read-out and setting: under TTGTATTCCACAAACTCCATGG stands -0.418.
With TAATGCACTGTTATCAGCCTGA, the sensor-assay potency score (higher = more potent) in the assay with PLA2R1 turned out to be 0.301.
In turn, TAGACTGAGCTGGAAGTCGGAT returned a sensor-assay potency score (higher = more potent) with PLAA of -0.595.
Turning to TAACACTCCACTGATAGGCTTC, the sensor-assay potency score (higher = more potent) in the assay with PLAA came out at 0.424.
With ATGAAGTTCAAGAACACTGTGT, in the assay with PLCB3, the sensor-assay potency score (higher = more potent) amounted to 0.354.
In turn, TCTATGATCATCTTTCATCTTC registered a sensor-assay potency score (higher = more potent) in the assay with PLB1 of 0.303.
TTAGTGACAAACATTGGGCTTT came in with a sensor-assay potency score (higher = more potent) with PLAA of 0.657.
Take TATTGTGGTCATTTCCACCGGT: the sensor-assay potency score (higher = more potent) with PLAA is 0.536.
In the assay with PLCB3, TAGTTGGAGGAGTCCACGCGGG showed a sensor-assay potency score (higher = more potent) of -1.09.
In the assay with PLAA, TAGGTCTTGTACTACTTCCAAG had a sensor-assay potency score (higher = more potent) of -1.39.
For the sequence TAGTGGACCAGATCATTGCAGA, in the assay with PLB1, the sensor-assay potency score (higher = more potent) was -0.927.
Sequence TTGAGCATTCAACCAAACCATC showed a sensor-assay potency score (higher = more potent) in the assay with PLA2R1 of -1.81.
For TTCGATGTAGTTGACAAGCGTG, the sensor-assay potency score (higher = more potent) with PLCB3 was -0.63.
Consider TACTTTTCGATGAGCAGCCGGG, for which the sensor-assay potency score (higher = more potent) with PLCB3 is -0.993.
Regarding TTAACTTCTTCTCTTCAGGTGC, the sensor-assay potency score (higher = more potent) in the assay with PLAA was 0.5.
With TTATCTTCCAGTCTTCCTGAAA, the sensor-assay potency score (higher = more potent) with PLB1 was -0.752.
In turn, TAATTAGTGACAAACATTGGGC registered a sensor-assay potency score (higher = more potent) in the assay with PLAA of -0.357.
In turn, TTGAAAGTCAAGTTGCAGGTTC returned a sensor-assay potency score (higher = more potent) in the assay with PLB1 of 0.551.
On to TATTGTTCCAGAGAGCACTGGC, for which, in the assay with PLB1, the sensor-assay potency score (higher = more potent) came out at 0.63.
For the sequence TATTCCACAAACTCCATGGGGC, the sensor-assay potency score (higher = more potent) in the assay with PLCB3 is -0.0487.
TTTAACAGTCTTGTCTGCTGAT: the sensor-assay potency score (higher = more potent) in the assay with PLAA amounted to 0.5.
The sequence TTGATCTTGTTTTCAAACTTAT returned a sensor-assay potency score (higher = more potent) with PLB1 of -0.907.
As for TTGTCTGCTGAGAACATCTTCA, in the assay with PLCB3, the sensor-assay potency score (higher = more potent) is -0.392.
In turn, TTGTTGGAGGTAGTCTTGCGGC displayed a sensor-assay potency score (higher = more potent) with PLB1 of -0.878.
TTGCGCAGGAAGGTGTTCCGGG had a sensor-assay potency score (higher = more potent) with PLCB3 of -0.298.
For ATACTGTGTGGTGACATCGGGG, in the assay with PLB1, the sensor-assay potency score (higher = more potent) was -1.03.
The sequence TCCATCTTGATGACCTTCCTGG displayed a sensor-assay potency score (higher = more potent) with PML of -0.889.
Consider TATATGAGTCTGTTGCTCCTTT, for which the sensor-assay potency score (higher = more potent) with POLR3B stood at 0.252.
The sequence TAAAGCATGATGACAATCTGGG came in with a sensor-assay potency score (higher = more potent) in the assay with PPIP5K1 of 0.285.
TCTGTGATGACAATCTTCTTGG gave a sensor-assay potency score (higher = more potent) with PPIF of 0.0684.
Sequence TTGGACTCTTCTAATGTCCTTT had a sensor-assay potency score (higher = more potent) in the assay with PPM1D of -0.026.
Regarding TCTTCTTGCTGGTCTTGCCATT, the sensor-assay potency score (higher = more potent) with PPIA is -1.28.
Turning to TTTCACTTCTAGTCAATCTTGT, the sensor-assay potency score (higher = more potent) with PPIF worked out at 0.721.
TTAGCATTACATGTCATTCTAT returned a sensor-assay potency score (higher = more potent) in the assay with PPIL1 of -0.539.
In the assay with PPM1D, TTTAACAGAGTTCTTTCGCTGT registered a sensor-assay potency score (higher = more potent) of 0.0988.
The sequence TTCTATTTTCTTCACGACGTCC gave a sensor-assay potency score (higher = more potent) in the assay with PPIF of -0.712.
Regarding TTGAGTAACGTCCTCCATGTAC, the sensor-assay potency score (higher = more potent) with PPM1D was -0.62.
In turn, TAGATAGATGCACCACCTCGAC displayed a sensor-assay potency score (higher = more potent) in the assay with PPIL1 of -1.34.
As for TAAACAGGTATTAGAGTCCTTT, the sensor-assay potency score (higher = more potent) with PPIF is -0.324.
With TTTTACAGCAACTTATACCCTA, in the assay with PPM1D, the sensor-assay potency score (higher = more potent) was determined as 0.379.
In the case of TTCACTTCTAGTCAATCTTGTT, the sensor-assay potency score (higher = more potent) in the assay with PPIF was -0.0767.
For TTTTTTCTCCTCTTGGTCCTGG, the sensor-assay potency score (higher = more potent) with PPM1D was found to be 0.387.
In turn, TATAATATACTTGTGCTTCTGA displayed a sensor-assay potency score (higher = more potent) with PPM1D of 0.584.
In the case of TATACTTGTGCTTCTGAGGGTC, the sensor-assay potency score (higher = more potent) in the assay with PPM1D was 0.801.
As for TTGAGGGTATGACTACACCTTG, in the assay with PPM1D, the sensor-assay potency score (higher = more potent) was -1.21.
With TTACATGTCATTCTATGTCATC, in the assay with PPIL1, the sensor-assay potency score (higher = more potent) is -1.08.
Turning to TTCGATTCGTTCTCTTTCCTTG, in the assay with PPM1D, the sensor-assay potency score (higher = more potent) was 0.00604.
TTCTGTGGAATTTTGTGCCATT registered a sensor-assay potency score (higher = more potent) in the assay with PPIL1 of -0.861.
The same measure, in the same setting: under TTCTATGTCATCTAGAAGCTGG stands 0.291.
As for TTCACGTCGTCCACAGGGCGGT, the sensor-assay potency score (higher = more potent) with PPIL1 is -0.967.
For TAAAATGTACTTCCATCTCTAA, the sensor-assay potency score (higher = more potent) with PPIL1 was -0.493.
As to TAGCCATGGACAGGACACCTGG, in the assay with PPIF, the sensor-assay potency score (higher = more potent) was -1.46.
In the assay with PPIA, TAACCAAATCCTTTCTCTCCAG had a sensor-assay potency score (higher = more potent) of -0.631.
In the case of TTAAACAGGTATTAGAGTCCTT, the sensor-assay potency score (higher = more potent) with PPIF is -0.0918.
Consider TATGTCATCTAGAAGCTGGTTC, for which, in the assay with PPIL1, the sensor-assay potency score (higher = more potent) was 0.329.
TTTACAGCAACTTATACCCTAA gave a sensor-assay potency score (higher = more potent) with PPM1D of -0.288.
Sequence TTGGATCATGAAGTCTTTGATA returned a sensor-assay potency score (higher = more potent) in the assay with PPIL1 of -1.36.
